Values without a mark were called inactive. Results filed as inconclusive are left out. Active and inactive are the calls of the source. Unless noted, calls come from the whole dose curve; as a rule, active = well fitted curve in the direction sought with a large enough effect in the repeat runs; inconclusive = weak or mixed curves; inactive = no such curve, though single readings can be large; an effect the other way counts as inactive or inconclusive.

A short description of experiment [1]: qHTS assay to identify small molecule antagonists of the estrogen related receptor signaling pathway with the pleiotropic PPARgamma coactivator (PGC) from Tox21 10K library (AID 1224841; call rule not given here; note: actives are mostly falling curves and most rising ones were filed inactive; nearly all actives have a fitted effect of over 50% in size). In short, it runs like this:
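Antagonism in this quantitative HTS is taken from loss of luciferase signal in PGC/ERR cells. Cells (2,000/well) are treated with compounds in DMSO after a 6 h settling period and read by One-Glo luminescence after 18 h.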
A general note: In qHTS, concentration-response curves come from the screen itself.

A short description of experiment [2]: qHTS assay to identify small molecule agonists of the hypoxia (HIF-1) signaling pathway - cell viability counter screen (AID 1224844; calls by dose curve; note: nearly all actives have a fitted effect of over 50% in size). In short, it runs like this: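 Tox21 10K compounds were added to HRE-bla ME-180 cells (0.5% dialyzed FBS) and incubated 17 hrs at 37C; ATP-based CellTiter-Glo luminescence then reported cell viability in the same wells.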
Experiment [3] in a line: qHTS assay to identify small molecule agonists of H2AX (AID 1224845; active = well fitted activation curve with a large enough effect in the signal ratio in the repeat runs, not every such curve was filed as active; the % refers to the signal ratio). In short, it runs like this: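 Wild-type CHO-K1 cells, plated overnight, exposed 3hr at 37C to 15 concentrations (0.76% DMSO final). Lysed, then HTRF anti-pH2AX (S139) cryptate and anti-H2AX-d2 antibodies, 24 hr room temperature; 665/620 nm emission read.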
The nature of experiment [4]: qHTS assay to identify small molecule agonists of the hypoxia (HIF-1) signaling pathway (AID 1224846; active = well fitted activation curve with a large enough effect in the signal ratio in the repeat runs, not every such curve was filed as active; the % refers to the signal ratio). In short, it runs like this:
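Steps: seed ME-180 HRE-bla cells (2,000/well, 0.5% dialyzed FBS); incubate 5 hrs at 37C; pin-transfer compounds or DMSO; incubate 17 hrs; add LiveBLAzer B/G substrate CCF4-AM; measure reporter activation by FRET.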

Experiment [5] in a line: qHTS assay to identify small molecule agonists of H2AX - cell viability counter screen (AID 1224847; calls by dose curve; note: top concentration of the series differs between compounds; nearly all actives have a fitted effect of over 30% in size). A digest of the protocol:
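For this counter screen, overnight-attached CHO-K1 cells received test compounds (15 concentrations, 0.76% DMSO final); 3 hr later at 37C, CellTiter-Glo reagent was added and luminescence recorded after 30 min at room temperature.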

Experiment [6] in a line: qHTS assay to identify small molecule antagonists of the estrogen related receptor (ERR) signaling pathway from Tox21 library (AID 1224848). Note: nearly all actives have a fitted effect of over 50% in size. In short, it runs like this:
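ERR reporter cell line (from NTP) seeded 2,000 cells/well, rested 6 h at 37 C/5% CO2, then pin-dosed with compounds in DMSO. After 18 h at 37 C, ONE-Glo added; luminescence read after 30 min at room temperature.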

Experiment [7] can be described thus: qHTS assay to identify small molecule agonists of the estrogen related receptor (ERR) signaling pathway from Tox21 library (AID 1224849; calls by dose curve; note: nearly all actives have a fitted effect of over 15% in size). The conditions noted are these: ERR reporter cell line, ONE-Glo luciferase, 18 h; at 92.4 µM (top of the series) unless noted. In short, it runs like this: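 Agonist signal is luciferase luminescence from an ERR reporter cell line treated 18 h at 37 C with DMSO-dissolved compounds, read 30 min after ONE-Glo addition at room temperature.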

Experiment [8] in a line: qHTS RealTime-Glo MT Cell Viability Assay in HepG2 cells - 24 hour (AID 1224867). Note: nearly all actives have a fitted effect of over 50% in size. In short, it runs like this: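 HepG2 suspension premixed with RealTime-Glo reagents is plated at 600 cells per well and left 5 h at 37 C/5% CO2. Compounds in DMSO then go in, and bioluminescence reflecting viable cell number is recorded over 40 h.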
A short description of experiment [9]: qHTS assay to identify small molecule agonists of the estrogen related receptor signaling pathway with the pleiotropic PPARgamma coactivator (PGC) from Tox21 10K library (AID 1224842). Note: nearly all actives have a fitted effect of over 15% in size. Note: potency is the fitted concentration of half-maximal effect. In short, it runs like this: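 PGC/ERR reporter cell line, 2,000 cells per well, incubated 6 h at 37 C before 23 nL compound in DMSO was added. After 18 h at 37 C, One-Glo luminescence read following 30 min at room temperature.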

Experiment [10] has as its target Thyrotropin receptor (Homo sapiens) (UniProt P16473). Kind of experiment: qHTS assay to identify small molecule agonists of the thyroid stimulating hormone receptor (TSHR) signaling pathway (AID 1224843; calls by dose curve; note: nearly all actives have a fitted effect of over 45% in size). In short, it runs like this: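 TSHR-HEK293 cells in agonist mode, 30 min room-temperature step, then cAMP measured by competitive HTRF (cAMP-d2 with anti-cAMP cryptate) after 1 h at room temperature. Tested at 15 concentrations in triplicate.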
% is set by controls: 0 for no effect and ±100 for the full control effect.

Thyrotropin receptor (Homo sapiens), sequence (P16473 whole entry, looked up): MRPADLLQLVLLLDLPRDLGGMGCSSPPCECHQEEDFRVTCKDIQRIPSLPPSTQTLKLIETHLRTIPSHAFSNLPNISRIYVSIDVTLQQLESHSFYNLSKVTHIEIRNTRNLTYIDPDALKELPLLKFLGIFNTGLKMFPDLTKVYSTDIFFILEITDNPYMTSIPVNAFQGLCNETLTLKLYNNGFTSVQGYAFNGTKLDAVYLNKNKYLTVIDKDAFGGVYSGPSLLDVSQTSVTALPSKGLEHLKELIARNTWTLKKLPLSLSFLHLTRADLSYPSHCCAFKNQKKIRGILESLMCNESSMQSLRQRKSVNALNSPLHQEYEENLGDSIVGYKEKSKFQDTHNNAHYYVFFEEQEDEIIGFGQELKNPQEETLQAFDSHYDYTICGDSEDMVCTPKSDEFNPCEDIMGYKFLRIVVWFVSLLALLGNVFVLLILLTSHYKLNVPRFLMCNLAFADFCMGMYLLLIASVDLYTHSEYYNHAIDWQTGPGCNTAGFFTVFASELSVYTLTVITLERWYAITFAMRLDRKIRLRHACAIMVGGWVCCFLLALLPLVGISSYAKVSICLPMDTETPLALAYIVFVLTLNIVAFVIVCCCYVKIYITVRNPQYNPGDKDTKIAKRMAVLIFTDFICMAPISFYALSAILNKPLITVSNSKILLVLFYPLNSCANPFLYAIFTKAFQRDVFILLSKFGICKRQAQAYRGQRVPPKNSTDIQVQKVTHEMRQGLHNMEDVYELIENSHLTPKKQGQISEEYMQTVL

`CC(CC(=O)Cl)CC(C)(C)C` (stereo not drawn): the Potency result in experiment [1] was “inactive”. The outcome in experiment [2], in experiment [3], in experiment [4], in [5], in experiment [6] and in experiment [8] was inactive. Moreover, the activity change, positive = activation in experiment [7] is 5.62%.
On to `CC(CN1CC(=O)NC(=O)C1)N1CC(=O)NC(=O)C1` (stereo not drawn), for which the Potency result in experiment [1] and in experiment [9] was “inactive” each time. Further, the compound was called inactive in experiment [2], in [3], in experiment [4], in experiment [5], in experiment [6] and in experiment [8].
Take `Nc1cc(S(=O)(=O)O)ccc1O`: the Potency entry in [1] and in experiment [9] was “inactive” throughout. Besides, the outcome in [2], in experiment [4], in experiment [5] and in [6] was inactive.
Regarding `CN(C)c1cc(NC(=O)CNC(C)(C)C)c(O)c2c1C[C@H]1C[C@H]3[C@H](N(C)C)C(=O)C(C(N)=O)=C(O)[C@@]3(O)C(=O)C1=C2O`, in experiment [1], the Potency entry was “inactive”. In addition, the result in experiment [2], in experiment [4], in experiment [5], in experiment [6] and in [8] was inactive.
Turning to `C[Si](C)(C)O[Si](O)(O)O`, the Potency entry in [1] and in experiment [9] was “inactive” throughout. Moreover, the result in experiment [2], in experiment [3], in experiment [5], in experiment [6] and in [8] was inactive. For the same compound, the activity change, positive = activation in [7] is 4.29%.
Take `COc1cc2nc(N3CCN(C(=O)C4CCCO4)CC3)nc(N)c2cc1OC` (stereo not drawn): the Potency entry in [1] and in experiment [9] was “inactive” in each case. Besides, the call in experiment [2], in experiment [3], in experiment [5], in experiment [6] and in experiment [8] was inactive.
Take `CC(C)(C)c1ccc(N)cc1`: the Potency entry in [1] and in [9] was “inactive” in each case. For the same compound, the call in [2], in experiment [3], in experiment [4], in experiment [5], in experiment [6] and in experiment [8] was inactive.
For the compound `BrCCOc1ccccc1`, the Potency entry in experiment [1] and in experiment [9] was “inactive” each time. Besides, the call in experiment [2], in experiment [3], in experiment [4], in [5], in experiment [6] and in [8] was inactive.
Consider `CN(C)CCC[C@@]1(c2ccc(F)cc2)OCc2cc(C#N)ccc21`, for which the Potency result in experiment [9] and in experiment [10] was “inactive” each time. The result in experiment [2], in experiment [3], in experiment [5], in experiment [6] and in experiment [8] was inactive. Also, the activity change, positive = activation in [7] was -3.55% [at 42.5 µM].
Turning to `CCCCN1C(=O)c2ccccc2C1=O`, the Potency result in experiment [1] and in [9] was “inactive” in each case. Also, the compound was called inactive in experiment [2], in experiment [3], in experiment [4] and in [6].
Regarding `O=C(O)CCCCCCCCCC(=O)O`, the Potency entry in experiment [1] and in experiment [9] was “inactive” in each case. The outcome in [2], in experiment [3], in [4], in experiment [5], in experiment [6] and in [8] was inactive.
For `C=CC(=O)OCCOCCOCC`, the Potency entry in experiment [1] and in experiment [9] was “inactive” throughout. For the same compound, the result in experiment [2], in experiment [3], in experiment [4], in experiment [5], in experiment [6] and in experiment [8] was inactive.
Turning to `C[n+]1ccccc1/C=N/O`, the Potency entry in experiment [1] and in experiment [9] was “inactive” throughout. Further, the outcome in experiment [2], in experiment [3], in experiment [5], in [6] and in experiment [8] was inactive. In addition, the activity change, positive = activation in experiment [7] was 0.0992% [at 42.5 µM].
`C=CCCCCCCCCOC(C)=O`: the Potency entry in [1] and in experiment [9] was “inactive” throughout. The result in [2], in [3], in experiment [4], in [5], in [6] and in experiment [8] was inactive.
In the case of `CCO[Si](CC(C)C)(OCC)OCC`, the Potency result in experiment [1] and in experiment [9] was “inactive” each time. Besides, the compound was called inactive in experiment [2], in experiment [3], in [5] and in experiment [8].
On to `CCCCCCCCCCCC(C)=O`, for which the Potency result in [1] and in [9] was “inactive” throughout. For the same compound, the outcome in experiment [2], in experiment [3], in [5], in [6] and in experiment [8] was inactive.
In the case of `CCCCCCCC(=O)N(C)C`, the Potency result in experiment [1] and in [9] was “inactive” in each case. Moreover, the call in [2], in [3], in experiment [5], in [6] and in experiment [8] was inactive.
As to `CCCc1ncc(C(=O)O)s1`, the Potency result in experiment [1] and in experiment [9] was “inactive” each time. In addition, the call in experiment [2], in experiment [3], in [4], in experiment [5], in experiment [6] and in experiment [8] was inactive. In addition, the activity change, positive = activation in experiment [7] is 3.45% [at 42.5 µM].
Turning to `O=c1[nH]c(=O)c2cn[nH]c2[nH]1`, the Potency result in experiment [1] and in experiment [9] was “inactive” throughout. The outcome in experiment [2], in [3], in experiment [4] and in experiment [8] was inactive. Besides, the activity change, positive = activation in [7] is -22.5%.
`O=C(O)CCC(=O)Nc1ccc(S(=O)(=O)Nc2nccs2)cc1`: the Potency entry in [1] and in experiment [9] was “inactive” in each case. For the same compound, the compound was called inactive in experiment [2], in [3], in [5], in [6] and in experiment [8].
With `CC(=O)c1ccc2ccc3ccccc3c2c1`, the Potency entry in experiment [1] and in experiment [9] was “inactive” throughout. The result in [2], in experiment [4], in experiment [6] and in [8] was inactive.
In the case of `C[C@]12C=CC(=O)C=C1[C@@H](F)C[C@@H]1[C@@H]2[C@@H](O)C[C@@]2(C)[C@H]1CC[C@]2(O)C(=O)CO`, in experiment [1], the Potency entry is “inactive”. Besides, in [9], the Potency is 6.68 µM (active). For the same compound, the call in [2], in experiment [3], in [4], in experiment [5], in experiment [6] and in [8] was inactive. Further, the activity change, positive = activation in experiment [7] was -4.03% [at 42.5 µM].
With `Nc1nc(Cl)cc(Cl)n1`, the Potency entry in experiment [1] and in experiment [9] was “inactive” in each case. In addition, the compound was called inactive in [2], in experiment [3], in experiment [4], in experiment [6] and in [8]. Besides, the activity change, positive = activation in [7] is -1.17%.
As for `C=C(C)C(=O)OCCOC1CC2CC1C1C=CCC21` (stereo not drawn), the Potency entry in experiment [1] and in experiment [9] was “inactive” throughout. The result in experiment [2], in experiment [3], in experiment [5], in [6] and in experiment [8] was inactive.
In the case of `Cc1ccc(O)c(C(=O)c2ccccc2)c1`, in experiment [1], the Potency result was “inactive”. The compound was classed as inactive in [2], in experiment [3], in experiment [4] and in experiment [6].
On to `Cc1ccc(O)c([N+](=O)[O-])c1`, for which the Potency result in [1] and in experiment [9] was “inactive” in each case. Moreover, the compound was called inactive in experiment [2], in experiment [4], in experiment [5] and in experiment [8].
`CNC(=O)c1c(I)c(NC(C)=O)c(I)c(C(=O)O)c1I`: the Potency entry in experiment [1] and in experiment [9] was “inactive” each time. The call in [2], in experiment [3], in experiment [4], in experiment [5], in [6] and in experiment [8] was inactive.
Turning to `CCc1ccc(CC)cc1`, the Potency entry in [10] was “inactive”. Also, the outcome in experiment [2], in experiment [3], in experiment [4], in experiment [5] and in [8] was inactive.

The values are drawn from PubChem BioAssay (Tox21).
